From a collection of fitness landscapes (doi:10.1126/science.1257360)
The full ranking holds about 140,000 sequences; the median of “enrichment ratio after two sorts for PhoP signalling” is about 0, and the highest 2% start at about 11. The list comes from a sample in which the highest values are over-represented; it also holds similar and randomly drawn sequences.

B1: PhoQ; a variant is named by its letters at X, in order, P23837 (parent)
chain: MKKLLRLFFPLSLRVRFLLATAAVVLVLSLAYGMVALIGYSVSFDKTTFRLLRGESNLFYTLAKWENNKLHVELPENIDKQSPTMTLIYDENGQLLWAQRDVPWLMKMIQPDWLKSNGFHEIEADVNDTSLLLSGDHSIQQQLQEVREDDDDAEMTHSVAVNVYPATSRMPKLTIVVVDTIPVELKSSYMVWSWFIYVLSANLLLVIPLLWVAAWWSLRPIEALAKEVRELEEHNRELLNPATTRELTSLVRNLNRLLKSERERYDKYRTTLTDLTHSLKTPLXXLQXXLRSLRSEKMSVSDAEPVMLEQISRISQQIGYYLHRASMRGGTLLSRELHPVAPLLDNLTSALNKVYQRKGVNISLDISPEISFVGEQNDFVEVMGNVLDNACKYCLEFVEISARQTDEHLYIVVEDDGPGIPLSKREVIFDRGQRVDTLRPGQGVGLAVAREITEQYEGKIVAGESMLGGARMEVIFGRQHSAPKDE

Variants of: B1
Assay: enrichment ratio after two sorts for PhoP signalling (ratio (wild type AVST 3.29)); higher = more functional
Conditions: with PhoP (E. coli)

Row | Variant | enrichment ratio
1 | SEHG | ≤ 0.25
2 | VTGQ | ≤ 0.25
3 | YERP | ≤ 0.25
4 | RWVH | ≤ 0.25
5 | EIKR | ≤ 0.25
6 | WPFI | ≤ 0.25
7 | MTAY | 4.94
8 | IGLM | 14
9 | IGLA | ≤ 0.25
10 | IGFA | ≤ 0.25
11 | QFWE | ≤ 0.25
12 | ANHE | ≤ 0.25
13 | ANHV | ≤ 0.25
14 | ANCE | 56
15 | ANIE | ≤ 0.25
16 | ANCA | 44.6
17 | ADSE | ≤ 0.25
18 | TGII | ≤ 0.25
19 | AGII | 33.2
20 | AGID | ≤ 0.25
21 | ANSE | 11.5
22 | AKSE | ≤ 0.25
23 | ANPI | ≤ 0.25
24 | LPYL | ≤ 0.25
25 | MLTL | 8.8

Row | Variant | enrichment ratio
26 | YPKQ | ≤ 0.25
27 | RNCE | ≤ 0.25
28 | IICI | ≤ 0.25
29 | MPFW | ≤ 0.25
30 | LFPW | ≤ 0.25
31 | RNAC | ≤ 0.25
32 | NMMW | ≤ 0.25
33 | QIFK | ≤ 0.25
34 | QINA | ≤ 0.25
35 | QQLA | ≤ 0.25
36 | PAGS | ≤ 0.25
37 | ADLH | 5.09
38 | ANCI | 19.9
39 | LNLC | ≤ 0.25
40 | AIMV | 5.05
41 | GNLH | 1.09
42 | ANLC | 22.4
43 | ANFA | ≤ 0.25
44 | AHLC | ≤ 0.25
45 | ADMV | 35.3
46 | FDMV | ≤ 0.25
47 | ANHF | ≤ 0.25
48 | ANLH | 13
49 | MAIR | ≤ 0.25
50 | TWDF | ≤ 0.25

Row | Variant | enrichment ratio
51 | QNMP | ≤ 0.25
52 | QKNG | ≤ 0.25
53 | VWKN | ≤ 0.25
54 | TWHE | ≤ 0.25
55 | ANAW | ≤ 0.25
56 | EGLC | ≤ 0.25
57 | ANYR | ≤ 0.25
58 | ANNS | 12.9
59 | AIIV | 3.98
60 | GNSI | 4.37
61 | ADYV | ≤ 0.25
62 | ADIV | 12.5
63 | AGIV | 14.4
64 | AGIS | 2.92
65 | ANSI | 18
66 | LNSI | ≤ 0.25
67 | AGWV | ≤ 0.25
68 | ADNS | ≤ 0.25
69 | EFTF | ≤ 0.25
70 | GVQP | ≤ 0.25
71 | PEHG | ≤ 0.25
72 | WTQP | ≤ 0.25
73 | TWFQ | ≤ 0.25
74 | QNLY | ≤ 0.25
75 | KERI | ≤ 0.25

Row | Variant | enrichment ratio
76 | KAIG | ≤ 0.25
77 | RCHM | ≤ 0.25
78 | ANIV | 13.7
79 | ANIS | 4.66
80 | ANHN | ≤ 0.25
81 | HKAP | ≤ 0.25
82 | SKVM | 19.7
83 | SKVA | 1.14
84 | SKLM | 16.3
85 | SKLF | 11
86 | SKLA | 8.7
87 | NDKA | ≤ 0.25
88 | ITMN | ≤ 0.25
89 | VVYG | ≤ 0.25
90 | VHNY | ≤ 0.25
91 | HMES | ≤ 0.25
92 | RGTM | ≤ 0.25
93 | FVNM | ≤ 0.25
94 | KSTM | ≤ 0.25
95 | AGTS | 7.67
96 | TVTM | 16.6
97 | SPNM | ≤ 0.25
98 | TVNM | 13.5
99 | GGTM | 1.63
100 | SPTM | ≤ 0.25

Row | Variant | enrichment ratio
101 | TGTM | 15
102 | AGTM | 16.2
103 | YWTM | ≤ 0.25
104 | DANA | ≤ 0.25
105 | MGIR | ≤ 0.25
106 | PYLL | ≤ 0.25
107 | VWQC | ≤ 0.25
108 | KPYK | ≤ 0.25
109 | NMSK | ≤ 0.25
110 | GWYP | ≤ 0.25
111 | NKWL | ≤ 0.25
112 | YWTA | ≤ 0.25
113 | TAPY | ≤ 0.25
114 | TAYI | 10.2
115 | TAGY | 34.1
116 | TAAY | 15.7
117 | KAGY | ≤ 0.25
118 | NAGY | ≤ 0.25
119 | NVMG | ≤ 0.25
120 | SYKQ | ≤ 0.25
121 | DDMM | ≤ 0.25
122 | FLYG | ≤ 0.25
123 | YCDY | ≤ 0.25
124 | PSFY | ≤ 0.25
125 | WEWY | ≤ 0.25

Row | Variant | enrichment ratio
126 | VFIN | ≤ 0.25
127 | YVGY | ≤ 0.25
128 | HIQN | ≤ 0.25
129 | MNWG | 15.6
130 | MNIE | ≤ 0.25
131 | MNVG | ≤ 0.25
132 | MNWN | 15.4
133 | MNQN | ≤ 0.25
134 | MNWE | 17.9
135 | MNWI | 6.11
136 | MNHG | ≤ 0.25
137 | TNWE | ≤ 0.25
138 | TSGQ | 7.96
139 | PQQF | ≤ 0.25
140 | WRDC | ≤ 0.25
141 | YELA | ≤ 0.25
142 | YILM | 12.1
143 | QPLM | ≤ 0.25
144 | WALM | 6.02
145 | HYLM | ≤ 0.25
146 | YELS | 14.9
147 | HALM | 14.3
148 | KALM | ≤ 0.25
149 | YEWI | ≤ 0.25
150 | YIGM | 0.38

Row | Variant | enrichment ratio
151 | TALM | 15.3
152 | HPLM | ≤ 0.25
153 | SGGE | ≤ 0.25
154 | MSWN | 8.63
155 | TQHK | ≤ 0.25
156 | KKLF | ≤ 0.25
157 | HYYY | ≤ 0.25
158 | VMNW | ≤ 0.25
159 | NFPM | ≤ 0.25
160 | MDYM | ≤ 0.25
161 | TGWM | 0.965
162 | FLTQ | ≤ 0.25
163 | HCKA | ≤ 0.25
164 | FSYE | ≤ 0.25
165 | YALM | 12.7
166 | VILM | 1.31
167 | AKLM | 12.4
168 | NALM | 5.51
169 | AALM | 14.8
170 | WKLM | ≤ 0.25
171 | YWLM | ≤ 0.25
172 | PKLM | ≤ 0.25
173 | VALM | 16.8
174 | VLLM | 0.26
175 | RGGT | ≤ 0.25

Row | Variant | enrichment ratio
176 | TCHA | ≤ 0.25
177 | ESLN | ≤ 0.25
178 | AYSD | ≤ 0.25
179 | WYCA | ≤ 0.25
180 | QFWH | ≤ 0.25
181 | FYES | ≤ 0.25
182 | YMRA | ≤ 0.25
183 | QDSF | ≤ 0.25
184 | SHLM | 19.3
185 | AILM | 5.76
186 | AHLM | 12.1
187 | AYLM | ≤ 0.25
188 | YELM | 13.8
189 | SHLA | 3.56
190 | FTLM | 8.49
191 | SHGM | ≤ 0.25
192 | WNLM | ≤ 0.25
193 | ANLM | 13.3
194 | YHLM | 0.877
195 | YELF | 0.264
